High-throughput results as filed in PubChem.
Mtb betalactam: beta-lactam sensitization of Mtb H37Rv; M. tuberculosis H37Rv growth with meropenem, percent inhibition; 0.27% of 330,000 active; AID 434955; inhibition, % at 25 µM; call rule not given here;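 further: growth measured after seven days incubation then overnight dye step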
VHR inh abs: blocks human VHR1 dual specificity phosphatase | P51452 | recombinant VHR phosphatase, pNPP absorbance | inhibition, % at 13.3 µM | 0.52% of 290,000 active; in the data active means inhibition above about 50%
Target sequence (P51452 whole entry, looked up): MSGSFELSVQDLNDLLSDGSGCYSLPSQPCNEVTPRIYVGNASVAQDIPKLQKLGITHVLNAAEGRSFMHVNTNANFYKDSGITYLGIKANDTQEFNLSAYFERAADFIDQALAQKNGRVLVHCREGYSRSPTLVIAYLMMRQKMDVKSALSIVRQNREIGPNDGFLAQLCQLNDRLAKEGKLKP
GDH-TPI counter-1: inhibits GDH-TPI coupling enzymes, artifact for Mtb FBA screen; GDH-TPI coupled enzyme counterscreen, NADH absorbance; inhibition, % at 4.8 µM; 1.2% of 360,000 active; AID 588335; in the data active means inhibition above about 30%
Mtb hypoxia inh: reduces hypoxia-regulated biosensor signal in M. tuberculosis; M. tuberculosis hypoxia-regulated fluorescent reporter, fluorescence; fluorescence inhibition, % (concentration not given with the values); 0.1% of 300,000 active; in the data active means fluorescence inhibition mostly above about 23%, no sharp cut-off; inactive means mostly below about 17%
Mtb FBA inh: inhibits M. tuberculosis FBA enzyme; P9WQA3; purified M. tuberculosis FBA, fluorescence read-out; inhibition, % at 1 µM; 2.3% of 360,000 active
Mtb FBA inh conf: confirmation of M. tuberculosis fructose-bisphosphate aldolase inhibitors; shares compounds with Mtb FBA inh; purified M. tuberculosis FBA, fluorescence read-out; inhibition, % at 1 µM; 78% of 5,600 active; AID 651616
GDH-TPI counter-2: counter-screen for M. tuberculosis FBA inhibitors: GDH-TPI coupled enzyme inhibition. shares compounds with Mtb FBA inh. GDH-TPI coupled enzyme counterscreen, fluorescence. inhibition, % at 1 µM. 81% of 5,600 active; in the data active means inhibition above about 10%
GDH-TPI dose: counter-screen for M. tuberculosis FBA inhibitors: GDH-TPI dose response. shares compounds with Mtb FBA inh. GDH-TPI coupled enzyme assay, fluorescence, artifact counterscreen. IC50, µM. 79% of 170 active; call rule not given here
Large screens that a line does not name were inactive (follow-up assays come after a bar, where shown). Only some compounds are listed: those with a hit (about 3.6% of all), similar ones and a draw of the others. Unless noted, no stated cut-off is given here; in the data, active means inhibition above about 27%; inactive means the rest.

Cc1cc(OCC(=O)N2CCOCC2)cc2oc(=O)c3ccccc3c12	Mtb FBA inh 54 (no result: Mtb hypoxia inh) | Mtb FBA inh conf 70 | GDH-TPI counter-2 45
COc1ccc2c(c1)c(=O)oc1cc(OCC(=O)NC3CC3)ccc12	none (no result: Mtb hypoxia inh)
CCOc1ccc(NC(=S)Nc2cccc3cnccc23)cc1	none (not shown: Mtb hypoxia inh)
O=c1c2c(nc3n1CCCCC3)-c1ccccc1CC21CCCCC1	none
CC1CC(C)CN(C(=O)c2cc3c(=O)n4ccccc4nc3s2)C1 (stereo not given)	Mtb FBA inh 52.7 | Mtb FBA inh conf active | GDH-TPI counter-2 active
CCOCCCN=Cc1c(O)n(Cc2ccccc2)c(=O)[nH]c1=O	none (no result: Mtb hypoxia inh)
Cc1coc2c1c(C)cc1oc(=O)c(CC(=O)N[C@H](C(=O)O)C(C)C)c(C)c12	Mtb FBA inh 76.5 | Mtb FBA inh conf 51.5 | GDH-TPI counter-2 48.6
COc1ccc2cc(C(=O)C3CCCN(C(=O)/C=C/c4ccccn4)C3)ccc2c1 (stereo not given)	Mtb FBA inh 56.6 | Mtb FBA inh conf 54.7 | GDH-TPI counter-2 48.1
CCn1c(=O)n(CC)c2cc(N3CCCC3)c(NC(=O)c3ccc(F)cc3)cc21	none (no result: Mtb hypoxia inh)
CCOC1OC(C(=O)NC2CC2)=CC(c2ccc(C(F)(F)F)cc2)C1CCCO (stereo not given)	none (no result: Mtb betalactam, VHR inh abs, GDH-TPI counter-1, Mtb FBA inh)
O=C(NCCc1ccccc1)c1ccc2[nH]c(=O)c(=O)[nH]c2c1	Mtb FBA inh 32.5 | Mtb FBA inh conf 32.5 | GDH-TPI counter-2 18.6
Cc1cc(OCC(=O)NCC2CCC(C(=O)O)CC2)c2c3c(c(=O)oc2c1)CCC3 (stereo not given)	none (no result: Mtb hypoxia inh)
COc1cccc(N2C(CC(C)=O)c3ccccc3S2(=O)=O)c1 (stereo not given)	none (no result: Mtb betalactam, VHR inh abs, GDH-TPI counter-1, Mtb FBA inh)
CC(C)NC(=O)N(C)CC1Oc2ccc(NS(=O)(=O)c3ccccc3)cc2C(=O)N(C(C)CO)CC1C (stereo not given)	none (no result: Mtb betalactam, VHR inh abs, GDH-TPI counter-1, Mtb FBA inh)
CCCCN(CC)CCNC(=O)c1cc2c(-c3ccc(Cl)cc3)nn(C)c2s1	Mtb FBA inh 77 (no result: Mtb hypoxia inh) | Mtb FBA inh conf inactive | GDH-TPI counter-2 inactive
Nc1nc2sc3c(c2cc1C(=O)N1CCOCC1)CCCC3	Mtb FBA inh 32 | Mtb FBA inh conf 56 | GDH-TPI counter-2 54
CCc1cc(=O)oc2cc(C)cc(OCC(=O)N3CCC(C(=O)O)CC3)c12	Mtb FBA inh 76 (no result: Mtb hypoxia inh) | Mtb FBA inh conf 121 | GDH-TPI counter-2 109
COc1ccc(C=C(C#N)C(=O)Nc2cccc(C)c2C)cc1C(=O)O	none (no result: Mtb betalactam, VHR inh abs, GDH-TPI counter-1, Mtb FBA inh)
c1ccc(-c2nc3ccccc3nc2N2CCOCC2)cc1	none (no result: Mtb hypoxia inh)
CCOc1ccc(/C=C/C(O)=C2/C(=O)NC3(C)CC2c2ccccc2O3)cc1OC (stereo not given)	none
O=C(Cc1ccc(Cl)cc1)Nc1ccc(-c2nnc(-c3ccco3)o2)cc1	Mtb FBA inh 59 | Mtb FBA inh conf 38 | GDH-TPI counter-2 31
Nc1nc2c(c3c1c(=O)oc1ccccc13)CCCCC2	Mtb FBA inh 38 | Mtb FBA inh conf inactive | GDH-TPI counter-2 inactive
O=C(C=C1NC2(CCCC2)Cc2ccccc21)N1CCOCC1	none (no result: Mtb betalactam, VHR inh abs, GDH-TPI counter-1, Mtb FBA inh)
Nc1c(S(=O)(=O)c2ccccc2)c2nc3ccccc3nc2n1CCN1CCOCC1	Mtb FBA inh 46.8 | Mtb FBA inh conf 70.0 | GDH-TPI counter-2 55.0
Cc1c(CN2CCCCC2C)c(=O)n(-c2ccccc2)n1C (stereo not given)	none
Cc1cc(C)cc(COc2ccc3c(C)c(CC(=O)O)c(=O)oc3c2C)c1	none
CCOC(=O)C1=C(C)NC(C)=C(C(=O)OC)C1c1cccc(Cl)c1Cl (stereo not given)	Mtb FBA inh 41 (no result: Mtb hypoxia inh) | Mtb FBA inh conf inactive | GDH-TPI counter-2 inactive | GDH-TPI dose inactive
COc1ccc(S(=O)(=O)N(C)CC2Oc3ccc(NS(=O)(=O)c4cccs4)cc3C(=O)N(C(C)CO)CC2C)cc1 (stereo not given)	none (no result: Mtb betalactam, VHR inh abs, GDH-TPI counter-1, Mtb FBA inh)
CCc1ccc(N(C(=O)CNC(=O)c2ccco2)C(C(=O)NCC2CCCO2)c2ccccc2)cc1 (stereo not given)	none
O=S1(=O)CCOC2Cc3ccccc3C2N1Cc1ccccc1 (stereo not given)	none (no result: Mtb betalactam, VHR inh abs, GDH-TPI counter-1, Mtb FBA inh)
COc1ccc(NC(=O)CC(C)=NNC(=O)c2cnccn2)cc1Cl	none (no result: Mtb betalactam, VHR inh abs, GDH-TPI counter-1, Mtb FBA inh)
CCOCCCNC(=O)c1cc2cc3cc(OC)ccc3nc2o1	VHR inh abs 53, Mtb FBA inh 110 | Mtb FBA inh conf 91 | GDH-TPI counter-2 66
CC(=NNC(=S)NCc1ccccc1)c1ccc(Cl)cc1	none (no result: Mtb betalactam, VHR inh abs, GDH-TPI counter-1, Mtb FBA inh)
CCN(CC)c1ccc(-c2c(C#N)c(N)nc(OC)c2C#N)cc1	Mtb FBA inh 55 | Mtb FBA inh conf 34 | GDH-TPI counter-2 25
